# This is a sample that favours compounds with a hit; in the whole collection about 4.1% have one here.
# 697 NFkB inh: lowers PMA/ionomycin-induced NF-kB signal in 697 B cells | 697 B-cell NF-kB luciferase reporter, 16 h | AID 435022 | hit rate 0.33% among 330,000 | inhibition, % at 4 µM; in the data active means inhibition above about 35%
# Mdm2 MdmX PPI: disrupts the human Mdm2-MdmX interaction. inhibition, % at 8 µM. SaOS-2 split-luciferase Mdm2/MdmX complementation, luminescence. O15151+Q00987. hit rate 3% among 330,000. AID 485346;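 active means inhibition of at least 50% at 8 µM in the primary screen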
# Target sequence (O15151 whole entry, looked up): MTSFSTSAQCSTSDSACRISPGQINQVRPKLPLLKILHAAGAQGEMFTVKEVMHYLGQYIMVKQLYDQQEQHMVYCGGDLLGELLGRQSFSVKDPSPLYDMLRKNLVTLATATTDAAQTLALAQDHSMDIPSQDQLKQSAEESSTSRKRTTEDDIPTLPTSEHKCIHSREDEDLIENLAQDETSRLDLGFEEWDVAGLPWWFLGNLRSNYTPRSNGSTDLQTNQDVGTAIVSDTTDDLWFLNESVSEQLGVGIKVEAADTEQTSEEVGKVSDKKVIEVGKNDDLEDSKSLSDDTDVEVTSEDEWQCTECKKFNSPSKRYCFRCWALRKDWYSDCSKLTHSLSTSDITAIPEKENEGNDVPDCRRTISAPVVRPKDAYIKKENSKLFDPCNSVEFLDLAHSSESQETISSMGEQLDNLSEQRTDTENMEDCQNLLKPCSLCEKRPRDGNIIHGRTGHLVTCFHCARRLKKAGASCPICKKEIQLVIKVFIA
# Target sequence (Q00987 whole entry, looked up): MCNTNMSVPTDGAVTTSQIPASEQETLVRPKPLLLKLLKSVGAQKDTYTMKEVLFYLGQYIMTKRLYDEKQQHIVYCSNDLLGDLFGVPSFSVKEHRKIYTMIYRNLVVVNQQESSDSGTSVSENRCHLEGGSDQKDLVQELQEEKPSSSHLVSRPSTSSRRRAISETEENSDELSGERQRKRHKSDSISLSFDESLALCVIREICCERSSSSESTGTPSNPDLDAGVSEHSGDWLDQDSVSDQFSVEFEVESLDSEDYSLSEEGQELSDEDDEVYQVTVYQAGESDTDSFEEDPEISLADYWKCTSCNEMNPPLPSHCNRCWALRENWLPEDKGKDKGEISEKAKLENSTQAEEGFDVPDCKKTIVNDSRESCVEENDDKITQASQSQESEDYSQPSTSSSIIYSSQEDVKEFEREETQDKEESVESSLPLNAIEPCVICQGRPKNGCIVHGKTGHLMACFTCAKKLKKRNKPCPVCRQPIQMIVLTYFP
# KLF5 inhibitor: suppresses KLF5 promoter-driven expression; DLD-1 KLF5 promoter-luciferase reporter, luminescence; inhibition, % at 5 µM; hit rate 0.23% among 290,000; AID 1700;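 active means inhibition above a per-plate limit of that plate's mean compound inhibition plus 3 SD, cut at about 60% in these data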;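 further: 0% = DMSO wells and 100% = LY294002 at 200 µM; higher means less KLF5 promoter-driven luciferase light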
# Gli-Sufu antag: Gli-Sufu pathway antagonism; AID 588413; hit rate 0.74% among 340,000; inhibition, % at 5 µM; Sufu-KO-LIGHT fibroblasts, Gli luciferase reporter luminescence;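 active means inhibition above about 55%, limit read from the data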;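 further: 0% = DMSO-treated cells and 100% = wells with medium but no cells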
# aSyn UTR inh: 5' untranslated region of α-synuclein, MLPCN primary screen. alpha-synuclein 5'UTR reporter, inhibitor activity. inhibition, % (tested at 7.5 µM). hit rate 0.82% among 300,000. AID 1813; in the data active means inhibition above about 60%;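 further: H4 neuroglioblastoma cells stably carrying SNCA 5'UTR luciferase fusion; 0% = DMSO wells and 100% = positive control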
# Jurkat NFkB inh: lowers PMA/ionomycin-induced NF-kB signal in Jurkat cells | PMA/ionomycin-induced NF-kB luciferase reporter, luminescence | inhibition, % at 4 µM | hit rate 0.53% among 330,000; in the data active means inhibition above about 50%
# Numbers without * were called inactive; · = no result given.
SMILES,697 NFkB inh,Mdm2 MdmX PPI,KLF5 inhibitor,Gli-Sufu antag,aSyn UTR inh,Jurkat NFkB inh
OCCN(CCO)CC(O)COc1ccc(C23CC4CC(CC(C4)C2)C3)cc1 (stereo not given),·,·,1.7,18.3,76.3*,·
CCN(CC)S(=O)(=O)c1cc(C(=O)Nc2cc(C)[nH]n2)ccc1Cl,-110.3,-31.5,-61.3,-48.1,-161.0,-54.8
CCC(CC)Nc1ccc(C(CC(N)=O)NC(=O)Cc2cccc3ccccc23)cc1[N+](=O)[O-] (stereo not given),19.8,1.1,-1.4,1.3,21.5,9.9
Cc1ccc(S(=O)(=O)/N=C(/c2ccc(F)cc2)N2CCCCC2)cc1,-29.0,-0.2,-20.6,0.9,32.4,19.8
C=CCSc1cc(C)nc2c(-c3ccccc3)cnn12,-200.5,-98.0,-28.4,-51.1,-74.3,-125.0
Cc1cc(C)c2nc(NCCCNC(=S)NCCCN(C)C)c(C#N)cc2c1,-8.8,21.8,-24.0,10.6,96.4*,-11.5
O=[N+]([O-])c1cccc(NC(=S)Nc2nc(-c3ccc(Cl)cc3Cl)cs2)c1,·,·,7.8,·,72.6*,·
O=C(O)c1ccc(N/N=C/c2cc3ccccc3nc2Cl)cc1,-150.6,-4.6,-76.1,-37.3,-142.8,-12.2
COc1ccc(C)cc1NC(=O)c1cccc(-c2ccc(OC(C)=O)cc2)c1,18.9,16.3,-5.3,27.8,-33.0,6.9
CCN(CC(=O)Nc1sc2c(c1C#N)CCC(C)C2)Cc1nc2ccccc2c(=O)[nH]1 (stereo not given),-17.9,-9.8,-25.6,26.6,22.4,-20.9
COC(=O)C1=C(C)NC2=C(C(=O)CC(c3cccs3)C2)C1c1ccsc1 (stereo not given),·,·,21.5,-17.9,0.5,·
O=C(c1ccccc1)c1c2c(cc3sc4ccccc4[n+]13)-c1cccc3cccc-2c13,·,·,-9.4,76.0*,·,·
NNC(=O)c1nn(-c2ccccc2)cc1O,0.0,-3.5,-11.8,·,83.4*,2.9
Cc1oc2c(c1C(=O)N1CCC(C)CC1)C(=O)c1ccccc1C2=O,15.5,39.2,-22.9,21.0,83.4*,39.5
O=C(CSc1nc(CCC2CCCC2)nc2ccccc12)NCc1ccc2c(c1)OCO2,-26.1,24.3,-27.7,20.5,8.6,-11.0
COc1cc2c(cc1OC)C(c1ccc(Br)cc1)NCC2 (stereo not given),-16.3,25.6,·,2.3,63.3*,16.6
COc1cccc(NC(=O)c2ccc3nc(C)sc3c2)c1,-47.4,-37.9,-79.7,-96.1,-238.7,-75.9
COc1ccc(NC(=O)CN(C)C2CCCCC2)c([N+](=O)[O-])c1,4.7,7.6,1.4,1.0,-7.7,1.7
COc1ccc(/C=N/Nc2nncc3ccccc23)cc1,-210.7,-81.2,-91.0,-100.2,67.1*,-82.3
CCN=C1NN=C(c2cc(C)n(Cc3ccco3)c2C)CS1,9.1,6.7,-13.8,71.2*,36.3,12.8
O=C(/C=C/c1ccc(S(=O)(=O)N2CCOCC2)cc1)NCc1ccccc1Cl,-31.1,10.5,-4.6,4.9,2.9,19.3
COC(=O)c1sccc1OCc1cccc(OC)c1,10.1,16.0,-12.1,-0.3,-7.3,-18.8
COc1cc2c(cc1OC)C(C)N(C(=O)c1nccnc1C(=O)O)CC2 (stereo not given),-2.5,12.8,-5.5,6.8,-2.6,-7.8
O=[N+]([O-])c1cccc(/C([O-])=C(/C(=S)Nc2ccccc2)[n+]2ccccc2)c1,-16.9,0.0,-26.3,-9.6,-105.0,-19.9
COc1ccccc1C/C(N)=N/OC(=O)c1ccc(C)c([N+](=O)[O-])c1,8.7,2.5,-7.2,-6.4,-2.2,1.7
SMILES,697 NFkB inh,Mdm2 MdmX PPI,KLF5 inhibitor,Gli-Sufu antag,aSyn UTR inh,Jurkat NFkB inh
Cc1cccc(-c2noc(CCCC(=O)NC3CCCCC3)n2)c1,9.6,25.9,-18.2,-14.3,-5.5,18.3
COc1ccc(N2CCN(S(=O)(=O)CCNC(=O)Cc3ccc([N+](=O)[O-])cc3)CC2)cc1,-6.8,22.7,-28.1,-2.0,65.3*,7.0
C/C(=N\NC(=O)C(C)n1nc(C)c([N+](=O)[O-])c1C)c1ccccc1O (stereo not given),-3.9,39.8,-53.6,9.4,77.8*,16.7
Cc1ccc(S(=O)(=O)CCC(=O)OCC(=O)Nc2ccc(N3CCOCC3)cc2)cc1,20.6,17.6,·,-11.9,7.4,12.7
NNC(=O)COc1ccc(F)cc1,1.6,7.3,15.3,-13.0,-8.5,9.6
Cc1cc(NC(=O)c2cccs2)n(-c2nc3ccccc3[nH]2)n1,-4.6,39.6,-10.2,·,-2.9,2.0
CCSc1nnc([C@@H](NC(=O)OC(C)(C)C)C(C)C)o1,-10.3,-19.5,-16.0,8.8,-9.7,10.5
CCc1ccc(-c2cc(C(=O)Nn3cnnc3)c3ccccc3n2)cc1,-199.9,-51.9,55.2,-12.2,73.9*,-5.8
Cc1ccc(-c2c(C)nn3c(N4CCOCC4)cc(C)nc23)cc1,-19.2,1.7,6.7,56.3*,-11.5,-7.7
CCOC(=O)N/N=C/c1cn(Cc2ccc(Cl)cc2)c2ccccc12,28.6,-31.9,-17.5,-0.4,69.7*,14.6
O=S(=O)(c1ccc(Cl)c(Cl)c1)c1snnc1-c1ccccc1,·,·,19.4,49.1,118.1*,·
COCCN(CC(=O)NC1CCCCC1)C(=O)/C=C/C(=O)c1ccc(OC)cc1O,·,·,-6.7,4.4,78.8*,·
CC(C)CCCN1C(N(C)C)=NC[C@@H]1Cc1ccccc1,-8.9,-3.0,·,34.4,·,-12.3
C=CC[n+]1c(-c2ccc(C)cc2)csc1Nc1ccc(NC(C)=O)cc1,·,·,13.4,44.3,100.4*,·
O=C(Nc1oc2ccccc2c(=O)c1-c1ccc(Cl)cc1)c1ccco1,-17.4,12.5,-18.6,-24.3,7.5,12.5
COc1cc(/C=N/NC(=O)C2CCN(CC(O)COCc3ccccc3)CC2)ccc1O (stereo not given),-2.3,-26.6,-18.5,6.1,7.4,6.0
O=C(c1ccco1)N1CCN(C2CC(=O)N(c3ccc(F)c(Cl)c3)C2=O)CC1 (stereo not given),5.6,0.7,14.7,-25.0,-12.4,4.9
O=C(CN1CCc2cc3c(cc2C1)OCCCO3)Nc1c(F)cccc1F,-6.4,-6.9,-5.4,-4.2,-5.9,-3.5
CCCOc1ccc(/C=N/NC(=S)Nc2ccccc2[N+](=O)[O-])c(O)c1,·,·,34.9,81.9*,100.6*,·
COc1ccc(S(=O)(=O)N2CCOCC2)cc1NC(=O)CCNC(=O)c1ccc(Br)cc1,28.3,-17.4,·,10.8,76.6*,-14.3
O=C1C2C3C=CC(C3)C2C(=O)N1/N=C/c1cn(Cc2ccccc2)c2ccccc12 (stereo not given),-13.4,16.8,-23.6,·,66.5*,2.0
O=S(=O)(/N=C(/Nc1ccc(F)cc1F)c1ccccc1)c1ccc(Br)cc1,-18.4,25.3,-14.7,·,27.8,-3.5
